Measurements: PubChem BioAssay AID463173 (ICCB-Longwood Screening Facility, Harvard Medical School, 2010)
About 1,700 (3.3%) of roughly 52,000 compounds were called active. The sample holds actives, similar compounds and a random draw of the others, so the mix is not that of the screen. Rule as the data show it: active = survival mostly below about 52% (no sharp cut-off); inactive = mostly above about 56%.

These compounds were tested on Wild type (assay: growth inhibition of S. aureus wild type versus tarO mutant, primary screen, teichoic acid synthesis inhibitors, RN4220, OD600 (AID 463173)). Conditions: S. aureus RN4220 wild type/DeltatarO growth, OD600, 18 h, active compounds read low, screened at 18.75 µg/mL (by protocol).
For `COc1cc(Cl)c(NC(=O)CN2C(=O)c3cccnc3Sc3ccccc32)c(OC)c1`, the survival was 72% (inactive). For `Cc1ccc(C2Nc3cc(C)c(C)cc3-n3c(-c4ccccc4)c4c(=O)n(C)c(=O)n(C)c4c32)o1` (stereo not drawn), the survival was 77% (inactive). With `COc1cccc(NC(=O)CSc2nnc(-c3cccc(OC)c3)o2)c1` the survival was 90% (inactive). With `COc1ccccc1CNC(=O)CCNS(=O)(=O)c1ccc2c(c1)oc(=O)n2C` the survival was 83% (inactive). For `Cc1cccc(CN2CCN(CC(=O)Nc3c(C)cccc3C)S2(=O)=O)c1`, the survival was 134% (inactive). `O=C(NCCCc1ccccc1)c1nn(-c2ccccc2F)nc1CO` was tested, and the survival was 89% (inactive). In the case of `Cc1ccccc1CCNC(=O)c1ccc2c(c1)c(C)c(C)n2Cc1ccccc1`, the survival was 124% (inactive). In the case of `CCc1ccc(-c2nn(-c3ccc(OC)cc3)c3c2cnc2ccc(OC)cc23)cc1`, the survival was 9% (active). With `Cc1ccc(N2C(=O)CS(=O)(=O)C23C(=O)N(Cc2cccc(F)c2)c2ccccc23)cc1Cl` (stereo not drawn) the survival was 75% (inactive). For `CCc1ccccc1NC(=O)CN(c1cccc(C)c1C)S(C)(=O)=O`, the survival was 72% (inactive). `O=C(NCCCN1CCN(c2cccc(Cl)c2)CC1)c1cnn(-c2ccc(F)cc2)c1-n1cccc1` was tested, and the survival was 0% (active). `COc1cccc(-c2noc(COc3cccc(C)c3C)n2)c1` was tested, and the survival was 85% (inactive). `COc1ccc2cc(CNc3ccccc3)c(=O)n(CC(=O)Nc3ccc(C)cc3C)c2c1` was tested, and the survival was -2% (active). For `Cc1ccc(NS(=O)(=O)c2ccc3[nH]c4c(c3c2)CCCCCC4)cc1`, the survival was 71% (inactive). For `Cc1ccc(Cn2cc(S(=O)(=O)c3cccc(C)c3)c(=O)c3cc(F)c(N4CCOCC4)cc32)cc1`, the survival was 82% (inactive). For `Cc1cc(C)n(-c2nc3ccccc3nc2N2CCN(c3cccc(C(F)(F)F)c3)CC2)n1`, the survival was 88% (inactive). `CCN1CCOC(=O)C1CC(=O)Nc1ccc(C(C)=O)cc1` (stereo not drawn) was tested, and the survival was 65% (inactive). In the case of `O=C(NCCNCc1ccccc1)c1ccco1`, the survival was 115% (inactive). `CCCCC(=O)OCc1cc(=O)n2nc(C3CC3)sc2n1` was tested, and the survival was 135% (inactive). With `Cc1ccc(-n2ncc(C(=O)N3CCN(Cc4ccccc4)CC3)c2C2CCN(C(=O)OC(C)(C)C)CC2)cc1` the survival was 124% (inactive). `CCOC(=O)c1c(Nc2cccc(C)c2)nnc(-c2ccccc2)c1-c1ccccc1` was tested, and the survival was 0% (active). For `O=C(NCc1ccccc1Br)c1ccc2c(c1)nc1n2CCOC1`, the survival was -3% (active). In the case of `CCOC(=O)C1CCN(C(=O)c2ccc3c(c2)N=C(CC)c2cc(C)ccc2S3)CC1`, the survival was 29% (inactive). `COc1cc(Cl)c(C)cc1NC(=O)c1nn(-c2ccc(C)cc2)c(=O)n(C)c1=O` was tested, and the survival was 66% (inactive). In the case of `CCN(c1ccccc1)S(=O)(=O)c1ccc(NC(=O)c2nc(S(C)(=O)=O)ncc2Cl)cc1`, the survival was 0% (active). For `CCOc1ccc(NC(=O)CSc2ncc3c(n2)-c2ccccc2N(C)S3(=O)=O)cc1`, the survival was 78% (inactive). `Cc1ccc(SCC(=O)Nc2ccc3oc(-c4cccc(C)c4)nc3c2)cc1` was tested, and the survival was 96% (inactive). With `COc1ccc(-c2noc(CC(=O)N(C)c3ccccc3F)n2)cc1` the survival was 84% (inactive). In the case of `Cc1ccccc1-c1nnc(CN2CCN(c3cc(Cl)ccc3C)CC2)o1`, the survival was 86% (inactive). With `O=C(c1cc2ccc3cccnc3c2[nH]1)N1CCN(c2cccc(C(F)(F)F)c2)CC1` the survival was -2% (active). In the case of `Cc1ccc(CCNC(=O)c2ccc3c(c2)c(C)c(C)n3Cc2ccccc2)cc1`, the survival was 125% (inactive). For `Cc1ccc(CNC(=O)Cn2ncc3c([nH]c4ccc(C)cc43)c2=O)cc1`, the survival was 79% (inactive). In the case of `Cc1ccc(NC(=O)C2CCN(c3nn4cc(-c5ccc(C)cc5)nc4s3)CC2)cc1`, the survival was 60% (inactive). `CCOC(=O)C(CC)Sc1ncnc2sc3c(c12)CCCC3` (stereo not drawn) was tested, and the survival was -3% (active). `O=C(c1ccc2c(Cl)c3c(nc2c1)CCCC3)N1CCN(c2ccccc2F)CC1` was tested, and the survival was 0% (active). In the case of `Cc1cccc(-c2nc3ccccc3n3c(-c4ccccc4)c4c(=O)n(C)c(=O)n(C)c4c23)c1`, the survival was 121% (inactive). In the case of `CCOc1ccc(NC(=O)Cn2nc(Cc3ccncc3)c3ccccc3c2=O)cc1`, the survival was 108% (inactive). `CNS(=O)(=O)c1ccccc1C(=O)N/N=C/c1ccc(OC)c(OC)c1` was tested, and the survival was 102% (inactive). With `Cc1cccc(-c2nc(CCNC(=O)COc3ccccc3)cs2)c1` the survival was 73% (inactive). For `Cc1ccc(S(=O)(=O)C2(C(=O)Nc3ccc(Cl)c(C(F)(F)F)c3)CC2)cc1`, the survival was 41% (active). `CCCOC(=O)c1ccc(Nc2c(C(=O)OCC)cnc3c(C)cc(Cl)cc23)cc1` was tested, and the survival was 4% (active). `COc1cc(C2NC(=O)NC(C)=C2C(=O)Nc2cc(C)cc(C)c2)ccc1O` (stereo not drawn) was tested, and the survival was 69% (inactive). For `Cc1ccc(Sc2c(C)nn(C(=O)c3ccc(Cl)cc3)c2C)cc1`, the survival was 2% (active). In the case of `CCCCn1c(NCc2ccc(N(C)C)cc2)nc2ccccc21`, the survival was 70% (inactive). In the case of `Cc1ccc(NC(=O)c2oc3ccccc3c2NC(=O)C2CCCCC2)cc1`, the survival was 4% (active). In the case of `CN(C)CCN(Cc1ccccc1)S(=O)(=O)c1ccc2[nH]c(=O)ccc2c1`, the survival was 76% (inactive). For `Clc1ccc(CCNC(c2ccc(Cl)cc2)c2nnc(-c3ccccc3)o2)cc1` (stereo not drawn), the survival was 86% (inactive). With `CC1(C(=O)O)CCC(C(=O)N2CCCCC2)C1(C)C` (stereo not drawn) the survival was 106% (inactive). For `O=C(c1cc2ccccc2oc1=O)N1CCCCCC1`, the survival was 88% (inactive). For `Cc1c(Cl)cccc1NC(=O)Cn1c(=O)n(Cc2nc(-c3ccccc3)no2)c(=O)c2cc3c(cc21)OCO3`, the survival was 135% (inactive). `CCOc1ccccc1NC(=O)C(CC)n1c(C(=O)OC)cc2occc21` (stereo not drawn) was tested, and the survival was 0% (active). For `COCCn1c(C)cc(O)c(C(c2ccccc2)N2CCN(CCO)CC2)c1=O` (stereo not drawn), the survival was 0% (active). `CCC(=O)N1CCc2cc(Br)cc(S(=O)(=O)N3CCC(C(=O)Nc4ccccc4F)CC3)c21` was tested, and the survival was 80% (inactive). For `CNC(=O)C1CCC(Cn2c(=O)c3sccc3n(CC(=O)NCc3ccc(C)cc3)c2=O)CC1` (stereo not drawn), the survival was 73% (inactive). With `CC(=O)Nc1ccc(NC(=O)CSc2nccn2Cc2ccc3c(c2)OCO3)cc1` the survival was 72% (inactive). With `CC1CCN(C(=O)CS(=O)(=O)Cc2ccccc2)CC1` the survival was 102% (inactive). With `CCOc1ccc(CCNC(c2nnc(-c3ccccc3)o2)c2ccccc2Cl)cc1OCC` (stereo not drawn) the survival was 4% (active). In the case of `Cc1cc(Nc2ccccc2Cl)n2nc(-c3ccco3)nc2n1`, the survival was 78% (inactive). For `Cc1cc(C)c(/C=C/c2onc(C)c2S(=O)(=O)N2CCC(C(=O)NCc3ccccc3Cl)CC2)c(C)c1`, the survival was 72% (inactive). `Cc1ccc(CNC(=O)c2ccc3c(c2)CCN3S(=O)(=O)c2ccccc2)cc1` was tested, and the survival was 84% (inactive). For `O=C(Nc1ccc(Br)cc1)c1ccc(F)c(S(=O)(=O)NC2CCCCCC2)c1`, the survival was 56% (inactive). In the case of `Cc1cccc(-n2c(SCC(=O)Nc3ccc(C)c(C)c3)nc3n[nH]c(C)c3c2=N)c1`, the survival was 76% (inactive). `COc1cc(CN(C(=O)Nc2ccccc2)c2ccccn2)cc(OC)c1OC` was tested, and the survival was 86% (inactive). In the case of `CCC(=O)Oc1c(Sc2ccc(C)cc2)c(C)nn1-c1ccccc1`, the survival was 55% (inactive). In the case of `CCOc1ccc(-c2cn3c(n2)sc2cc(C(=O)NCCCN4CCCCCC4)ccc23)cc1`, the survival was -1% (active). For `Cc1ccc(C)c(NC(=O)NCc2ccc3c(c2)CCN3C(=O)c2ccccc2)c1`, the survival was 66% (inactive). With `Cc1ccc(-n2nc3c(=O)n(C(C)C(=O)NCc4ccc(OC(C)C)cc4)nc(C)c3c2C)cc1` (stereo not drawn) the survival was 93% (inactive). In the case of `CC(C)c1ccc(Cn2c(COc3ccccc3)nc3ccccc32)cc1`, the survival was -1% (active). For `CCCc1cc(=O)oc2cc(C)c3c(-c4ccccc4)coc3c12`, the survival was 66% (inactive). With `CCOC(=O)CCc1c(C)nc2cc(-c3cc(OC)cc(OC)c3)[nH]n2c1=O` the survival was 74% (inactive). With `O=C(CSc1nc(-c2ccccc2)cc(=O)[nH]1)c1ccccc1` the survival was 119% (inactive). For `COc1ccc(N2CC(NC(=O)c3ccc(S(=O)(=O)N4CCCC4)cc3)CC2=O)cc1` (stereo not drawn), the survival was 118% (inactive). `Cc1ccc(Cl)cc1NC(=O)Nc1nnc(N(C)Cc2ccccc2)s1` was tested, and the survival was 93% (inactive). For `CCCNC(=O)Cn1nc(-c2ccc(C)cc2)c2cnc3ccc(CC)cc3c21`, the survival was 10% (active). In the case of `CCC(C)(C)n1nnnc1C(c1ccccc1OC)N1CCN(C(=O)c2ccco2)CC1` (stereo not drawn), the survival was 105% (inactive). For `CCCn1c2ccccc2c2cnn(CC(=O)NCCc3ccc(C)cc3)c(=O)c21`, the survival was 121% (inactive). For `CCOc1ccc(CNC23CN4CN(CN(C4)C2)C3)cc1`, the survival was 99% (inactive). With `COc1ccc(CCNC(=O)CCn2c(=O)c3ccccc3n(Cc3ccccc3)c2=O)cc1OC` the survival was 97% (inactive). With `COc1ccc(-c2cc(C(F)(F)F)nc(SCC(=O)NCCc3ccc(OC)c(OC)c3)n2)cc1` the survival was 70% (inactive). For `COc1cc(C(=O)OCc2cc(=O)n3nc(C(C)C)sc3n2)cc(OC)c1OC`, the survival was 78% (inactive). With `CSc1ccc(CNC(=O)c2ccccc2NC(=O)c2nsc3ccccc23)cc1` the survival was 90% (inactive). With `CCCN(CCC)C(=O)Cn1c(=O)n(Cc2ccc(C(=O)NCCc3ccc(Cl)cc3)cc2)c(=O)c2ccccc21` the survival was 113% (inactive). `O=C(NCc1ccccc1Cl)c1cc(=O)[nH]c2ccc(S(=O)(=O)N3CCCCC3)cc12` was tested, and the survival was 83% (inactive). For `COC(=O)c1ccccc1NC(=O)c1nc(-c2ccc(C)cc2)n2c1CCCCC2`, the survival was 86% (inactive). In the case of `CCOC(=O)C1CCCN(C(=O)Cn2ncc3c4ccccc4n(Cc4ccccc4)c3c2=O)C1` (stereo not drawn), the survival was 121% (inactive). For `Cc1ccc2nc(-c3ccccc3F)c(Nc3ccc(Cl)cc3)n2c1`, the survival was 11% (active). `COc1ccc(-c2nnc(SCC(=O)Oc3cc(C)ccc3C)o2)cc1` was tested, and the survival was 86% (inactive). `CCCSCCCNC(=O)c1cc2n(n1)CCCN(Cc1ccc(C)cc1)C2=O` was tested, and the survival was 113% (inactive). With `COc1cccc(N2CCN(C(=O)CCCn3c(=O)[nH]c4ccc(Br)cc4c3=O)CC2)c1` the survival was 53% (inactive). With `COC(=O)c1ccc2c(c1)N(CC(=O)Nc1cccc(C(F)(F)F)c1)C(=O)c1ccccc1S2` the survival was 77% (inactive). For `CCOC(=O)c1cnc2c(C)c(Cl)ccc2c1NCCc1ccccc1`, the survival was -3% (active). `Cc1nn(C(=O)c2cc3sc(Br)cc3[nH]2)c(C)c1C` was tested, and the survival was 97% (inactive). For `COc1ccc2c(c1)c1c(c(=O)n(Cc3ccccc3)c(=O)n1Cc1ccc(C)cc1)n2C`, the survival was 87% (inactive). For `Cc1cccc(C(=O)n2nc(-c3cccnc3)nc2NCc2ccccc2)c1`, the survival was 106% (inactive). For `COc1ccc(-c2cc(C(F)(F)F)nc(S(C)(=O)=O)n2)cc1`, the survival was 98% (inactive). With `Cc1cc(F)ccc1NC(=O)C1CCCN(C(=O)c2cnn(-c3ccccc3)c2-n2cccc2)C1` (stereo not drawn) the survival was 85% (inactive). For `O=S1(=O)c2ccccc2N(Cc2ccccc2Cl)c2ccccc21`, the survival was 80% (inactive). For `CC(=O)Nc1ccc(S(=O)(=O)N2CCC(c3ccncc3)CC2)cc1`, the survival was -6% (active).
